TDP1 cell CPT: DT40-hTDP1 cell growth loss with CPT. chicken DT40 Tdp1-/-;hTDP1 cells + 20 nM CPT, ATP luminescence, 48 h. Potency, µM (series often up to 46.2 µM), usual class: inhibitors. 420,000 tested, 12% active; also: nearly all actives have a fitted effect of over 55% in size
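Chicken DT40 Tdp1-/- cells stably complemented with human TDP1 were seeded at 400 cells/well in medium containing 20 nM camptothecin, exposed to pin-transferred compounds, and grown at 37 °C for at least 48 hr. Viability was read as ATP luminescence.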
TDP1 cell noCPT: qHTS for Inhibitors of human tyrosyl-DNA phosphodiesterase 1 (TDP1): qHTS in cells in absence of CPT | 420,000 tested, 15% active | AID 686978, 2013 | DT40 Tdp1-/- hTDP1 cells, no CPT, ATP luminescence, 48 h | Potency, µM (titrated, usually from 46.2 µM), actives largely listed as inhibitors; also: nearly all actives have a fitted effect of over 55% in size
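No-CPT arm: Tdp1-/-;hTDP1 DT40 cells (400/well) plus compounds, incubated ≥48 hr at 37 °C. Readout CellTiter-Glo luminescence.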
BCR signal inh: inhibitors of chronic active B-cell receptor signaling | ABC-DLBCL IkBa-CBG/CBR reporter, luminescence ratio, 4 h | Potency, µM (doses to about 46.1 µM), actives largely listed as inhibitors | 340,000 tested, 0.05% active | AID 493014; active = well fitted inhibition curve with a large enough effect in the signal ratio, with a control signal flat, not every such curve was filed as active; inconclusive = small, poorly fitted or top-dose-only effect, or effect the other way, or a change in a side signal; the % refers to the signal ratio
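Concentration-response series (up to 46 uM) were applied to TMD8 dual-reporter cells for 4 h at 37C with doxycycline. Green/red ratio, after filter-overlap correction, defined %Activity; red signal alone was normalised to basal cells and zero luminescence.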
MCF10A rerep: DNA re-replication induction in MCF 10a cells; MCF 10A DNA re-replication, Hoechst nuclear intensity, 48 h; Potency, µM (top dose mostly 46.1 µM), most hits filed as activators; 350,000 tested, 2.9% active; also: nearly all actives have a fitted effect of over 50% in size
SW480 rereplic: DNA re-replication induction in SW480 cells; SW480 DNA re-replication, Hoechst DNA content imaging, 48 h; 340,000 tested, 1.8% active; AID 624297; Potency, µM (highest dose often 46.1 µM), usual class: activators; also: nearly all actives have a fitted effect of over 55% in size
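DNA re-replication was detected as more nuclei of elevated Hoechst intensity after 48 hr exposure to compound (23 nL pinned per well of 250 cells).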
IL1B secr inh: blocks inflammasome-driven IL-1 beta release. THP-1 LPS/ATP IL-1B secretion, AlphaLISA, 16 h; stronger effect = lower value. activity change, % at 57.5 µM. 360,000 tested, 4.7% active; in the data active = activity change below about -50%; inconclusive = mostly about -30% to -49%
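THP-1 cells pretreated 1 hr with compounds (up to 57.5 uM final), then stimulated with LPS (250 ng/mL final) plus ATP (1.25 mM final); secreted IL-1B measured by AlphaLISA after 16 hr, decreased signal indicating inhibition.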
Hits are given with their value; i = inactive; ? = inconclusive; nt = not tested or not shown; + = active, no number. This is a sample that favours compounds with a hit; in the whole collection about 19% have one here. Unless noted, calls follow the shape of the dose curve; as a rule, active = well fitted curve in the direction sought with a large enough effect; inconclusive = small, poorly fitted or top-dose-only effect, or another doubt; inactive = no such curve, though single readings can be large; an effect the other way counts as inactive or inconclusive.

SMILES	TDP1 cell CPT	TDP1 cell noCPT	BCR signal inh	MCF10A rerep	SW480 rereplic	IL1B secr inh
O=C(NCC(c1ccco1)N1CCCCC1)c1ccc(COc2ccccc2)cc1 (stereo not drawn)	?	?	i	?	i	-72
O=C(Nc1ccc(F)cc1)c1nc(S(=O)(=O)Cc2ccccc2)ncc1Cl	2.1µM	1.6µM	?	i	i	-95
COc1ccc2ncccc2c1Cc1c(OC)ccc2ncccc12	15µM	13µM	nt	?	?	-75
COc1ccc(N(C(=O)CCl)C(C(=O)NCCc2ccccc2)c2cccs2)cc1Cl (stereo not drawn)	2.59µM	1.46µM	?	6.51µM	?	-102.7
Cc1ccc(-c2nn3c(-c4ccco4)nnc3c3ccccc23)cc1S(=O)(=O)N1CCOCC1	nt	nt	i	nt	nt	nt
CCCCOc1ccc2c(c1)C(=O)c1cc(O)ccc1-2	i	?	?	?	i	-100.8
COc1ccc(/C=C2/CCC(CN3CCOCC3)C2=O)cc1 (stereo not drawn)	1.16µM	1.16µM	nt	?	14.6µM	-102.9
CC1=CC(C)(C)N(C(=O)CSc2nncn2C)c2ccccc21	i	i	i	?	i	i
COCCCn1c(SCC(=O)N2CCCC2=O)nc2ccccc2c1=O	i	i	nt	nt	nt	i
O=C1CC(c2ccc(Cl)cc2)CC(=O)C1CS(=O)(=O)c1ccccc1 (stereo not drawn)	i	i	?	?	i	-58
COc1cc(C=NNc2ccc(S(=O)(=O)Nc3ccccc3C(=O)O)cc2[N+](=O)[O-])ccc1O	i	i	?	i	i	i
CSc1ccc(C(O)c2ncc(-c3ccccc3Cl)[nH]2)cc1 (stereo not drawn)	?	i	nt	nt	nt	i
CC1CCCCC1N(C)C1CCN(C(=O)CNC(=O)/C=C/c2cccc(Cl)c2)CC1 (stereo not drawn)	?	?	?	i	?	i
Cn1c(C(=O)NCCc2c[nH]c3ccccc23)cc2sccc21	?	?	i	i	i	i
C/C(=N/NC(=O)c1ccoc1C)c1ccc(N2CCOCC2)cc1	i	i	?	i	i	i
CN(C)c1nc(OCCOC(=O)COc2ccc(Cl)cc2Cl)nc(N(C)C)n1	i	i	i	i	i	i
Cc1ccc(-n2nc3c(c2NC(=O)CC(C)C)CS(=O)(=O)C3)cc1	i	i	i	i	i	i
COc1ccccc1NCCC(=O)OCC(=O)Nc1ccccc1F	i	i	i	i	i	i
O=C(NCCCN1CCCC1=O)c1c(O)nc2sccn2c1=O	i	i	i	i	i	i
O=CN1CCN(C(=O)CC(c2ccccc2)c2cc(Br)ccc2O)CC1 (stereo not drawn)	i	i	i	?	i	i
COc1ccc(S(=O)(=O)c2nnn(-c3cc(Cl)c(OC)cc3OC)c2C)cc1	i	i	nt	nt	nt	nt
NS(=O)(=O)c1ccc(CNC(=S)NCc2ccc(F)cc2)cc1	i	i	i	i	i	+
CCOC(=O)CC(=O)CSc1nc2c(cc1C#N)CCC2	8.2µM	21µM	i	4.6µM	?	i
O=C(c1ccc2c(c1)OCCO2)N1CCN(c2nc(-c3cccs3)nc3ccccc23)CC1	11µM	11µM	nt	nt	nt	nt
COc1ccc(NC(=O)Cn2nnc(-c3ccccc3NC(=O)c3cccs3)n2)cc1	?	?	i	15µM	?	i
Cc1ccc(C(=O)CSc2nc3cc(C(=O)NC4CCCC4)ccc3c(=O)n2CC2CCCO2)cc1 (stereo not drawn)	i	i	nt	nt	nt	nt
COc1cc(NC(=S)N2CCC(C(N)=O)CC2)c(OC)cc1Cl	i	i	i	i	i	i
COc1ccccc1CCc1nnc(CCC(=O)NCCC2CCCCO2)o1 (stereo not drawn)	i	i	nt	nt	nt	i

Assay outcomes as filed in PubChem BioAssay.
